Screening data (PubChem BioAssay)
697 NFkB inh – inhibitors of PMA/ionomycin-induced NF-kB reporter, 697 cells, primary screen, B-cell NF-kB inhibitor project, cell-based, luminescence, uHTS | 697 B-cell NF-kB luciferase reporter, 16 h | inhibition, % at 4 µM | 330,000 compounds, 0.33% hits | AID 435022, 2010; in the data active = inhibition above about 35%
Jurkat NFkB inh – inhibitors of induced NF-kB luciferase reporter, primary screen, TCR NF-kB activation inhibitor project, cell-based, luminescence, uHTS | Jurkat, PMA/ionomycin-induced NF-kB luciferase reporter | inhibition, % at 4 µM | 330,000 compounds, 0.53% hits; in the data active = inhibition above about 50%
Mdm2-MdmX inh – inhibitors of human Mdm2-MdmX association, primary screen, cell-based, luminescence, split luciferase, SaOS-2, uHTS; Protein Mdm4 (Homo sapiens) + E3 ubiquitin-protein ligase Mdm2 (Homo sapiens), …; SaOS-2 split-luciferase Mdm2/MdmX complementation; inhibition, % at 8 µM; 330,000 compounds, 3% hits; AID 485346, 2010;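 active = inhibition of at least 50% at 8 µM in the primary screen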
Target sequence (O15151 whole entry, looked up): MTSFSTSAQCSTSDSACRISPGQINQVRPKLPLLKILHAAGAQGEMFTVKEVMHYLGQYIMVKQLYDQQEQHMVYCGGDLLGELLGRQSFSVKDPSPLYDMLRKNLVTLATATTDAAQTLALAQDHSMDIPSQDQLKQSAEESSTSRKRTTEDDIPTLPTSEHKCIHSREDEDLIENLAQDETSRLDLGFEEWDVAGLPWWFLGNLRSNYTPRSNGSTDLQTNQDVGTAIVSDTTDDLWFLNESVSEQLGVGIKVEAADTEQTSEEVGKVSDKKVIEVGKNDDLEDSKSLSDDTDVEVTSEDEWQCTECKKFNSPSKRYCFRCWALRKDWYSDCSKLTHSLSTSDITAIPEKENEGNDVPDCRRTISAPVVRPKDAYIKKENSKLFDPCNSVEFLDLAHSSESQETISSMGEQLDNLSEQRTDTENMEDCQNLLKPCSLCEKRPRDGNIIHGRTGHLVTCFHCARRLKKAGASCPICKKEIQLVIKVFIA
Target sequence (Q00987 whole entry, looked up): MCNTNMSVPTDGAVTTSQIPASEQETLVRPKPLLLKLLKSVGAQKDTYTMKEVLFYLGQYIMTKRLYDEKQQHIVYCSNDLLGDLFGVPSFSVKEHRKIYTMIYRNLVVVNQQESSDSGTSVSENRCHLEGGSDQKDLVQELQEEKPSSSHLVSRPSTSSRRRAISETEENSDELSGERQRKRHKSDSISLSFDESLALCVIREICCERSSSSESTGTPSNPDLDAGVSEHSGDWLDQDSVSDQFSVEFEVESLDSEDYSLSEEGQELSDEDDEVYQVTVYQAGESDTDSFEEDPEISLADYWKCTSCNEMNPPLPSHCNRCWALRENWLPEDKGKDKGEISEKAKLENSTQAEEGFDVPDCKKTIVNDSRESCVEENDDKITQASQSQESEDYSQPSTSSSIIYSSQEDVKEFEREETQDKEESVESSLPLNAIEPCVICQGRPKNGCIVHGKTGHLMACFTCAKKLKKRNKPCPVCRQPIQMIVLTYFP
Gli-Sufu block – Gli-Sufu pathway antagonists, primary screen, luciferase luminescence, Sufu-KO-LIGHT cells, uHTS | Sufu-KO-LIGHT fibroblasts, Gli luciferase reporter luminescence | inhibition, % at 5 µM | 340,000 compounds, 0.74% hits;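 active = inhibition above about 55%, limit read from the data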;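 also: 0% = DMSO-treated cells and 100% = wells with medium but no cells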
aSyn UTR inh – MLPCN primary screen, SNCA 5' untranslated region | alpha-synuclein 5'UTR reporter, inhibitor activity | inhibition, % (tested at 7.5 µM) | 300,000 compounds, 0.82% hits; in the data active = inhibition above about 60%; inconclusive = no clear call, values can overlap the other calls;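 also: H4 neuroglioblastoma cells stably carrying SNCA 5'UTR luciferase fusion; 0% = DMSO wells and 100% = positive control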
KLF5 inh – KLF5 expression inhibitors, primary screen, DLD-1 cells, luminescence | DLD-1 KLF5 promoter-luciferase reporter | inhibition, % at 5 µM | 290,000 compounds, 0.23% hits;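 active = inhibition above a per-plate limit of that plate's mean compound inhibition plus 3 SD, cut at about 60% in these data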;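 also: 0% = DMSO wells and 100% = LY294002 at 200 µM; higher means less KLF5 promoter-driven luciferase light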
697 NFkB conf – PMA/ionomycin-induced NF-kB reporter inhibitors, 697 retest, confirmation, B-cell NF-kB inhibitor project, cell-based, luminescence, single concentration; shares compounds with 697 NFkB inh; 697 B-cell NF-kB luciferase, 16 h; inhibition, % at 4 µM; 2,000 compounds, 35% hits; in the data active = inhibition mostly above about 28%, no sharp cut-off; inactive = mostly below about 22%
* = called active by the depositor; i = inactive; ? = inconclusive; · = no result shown. Hits are enriched below; roughly 4.1% of the tested compounds scored in any of these assays.

SMILES | 697 NFkB inh | Jurkat NFkB inh | Mdm2-MdmX inh | Gli-Sufu block | aSyn UTR inh | KLF5 inh | 697 NFkB conf
NC1=NC(c2ccc(Cl)cc2)C(C(=O)c2ccccc2)N1 (stereo not given) | -2 | -1 | 32 | 2 | -49 | -1 | ·
CCCCN(Cc1ccccc1)C(=O)C1CCC(=O)N(CCc2ccccn2)C1 (stereo not given) | 19 | 14 | 2 | -14 | 1 | -14 | ·
O=C(NCc1cccnc1)c1cccn2c(=O)c3sccc3nc12 | 38* | -7 | 11 | 1 | -11 | 6 | 27
COCCN(C(=O)c1cc(CN2C(=O)c3ccccc3C2=O)ccc1OC)c1c(N)n(CC(C)C)c(=O)[nH]c1=O | · | · | · | 5 | · | · | ·
CCOC(=O)c1ccc2nc(NC(=O)c3ccco3)sc2c1 | -302 | -90 | -233 | -94 | -46 | -126 | -273
COc1ccc(NC(=O)CN(C)C(=O)C2(c3ccccc3)CCCC2)cc1 | 71* | 12 | 16 | 31 | · | · | 72*
N#C/C(=C/c1ccc(-c2cccc([N+](=O)[O-])c2)o1)C(=O)Nc1nc(-c2cccs2)cs1 | · | · | · | -5 | · | · | ·
COc1ccccc1NC(=S)N1CCNC(=O)C1CC(=O)Nc1cccc(C)c1 (stereo not given) | 38* | 12 | 10 | 4 | 5 | -17 | -18
CN(C)c1ccc(C(C[N+](=O)[O-])c2c(N)n(C)c(=O)n(C)c2=O)c(F)c1C#N (stereo not given) | 15 | 19 | 48 | -3 | -33 | -42 | ·
CCOc1ccc(-c2cc(CCCC(=O)NCCc3ccc(OC)c(OC)c3OC)no2)cc1 | 37* | -10 | -3 | 14 | ? | -34 | 10
Cc1ccc(C(=O)OCC(=O)NCCN2C(=O)CSC2=O)cc1[N+](=O)[O-] | -4 | 19 | -17 | -1 | · | · | ·
O=C(Cn1nnc2ccccc2c1=O)NCC1CCC(C(=O)O)CC1 (stereo not given) | 11 | 7 | -6 | 1 | -5 | 11 | ·
O=C1C(Cc2ccc(Br)cc2)SC(=Nc2ccccc2)N1c1ccccc1 (stereo not given) | -8 | 1 | -6 | -8 | 4 | -12 | ·
CCC(CO)Oc1cc(NCc2ccccc2O)c2ncn(C(C)C)c2c1 (stereo not given) | 45* | -9 | 36 | -9 | · | · | 46*
COCCCNC(=O)c1ccc(Cn2c(=O)c3ccccc3n(Cc3ccccc3C)c2=O)cc1 | -26 | 13 | 36 | 4 | 30 | 4 | ·
CCC(=O)Nc1cccc2cccnc12 | 5 | 3 | 13 | -3 | -5 | -25 | ·
Cc1cc2c(C)c(C)c(=O)[nH]c2cc1N | 36* | 2 | 29 | 10 | 12 | 5 | 18
COc1ccc(-n2ncc3c(=O)n(CC(=O)N(C(C)C)C(C)C)cnc32)cc1 | 8 | 2 | 19 | 9 | 2 | -32 | ·
COc1cccc(-c2noc(CCC(=O)NCCc3ccccc3)n2)c1 | 49* | -9 | 19 | 8 | 28 | -7 | 49*
CC1(C)Cc2c(sc(NC(=O)Cc3ccccc3)c2C#N)CO1 | 41* | 19 | 24 | 10 | -10 | -24 | 23
CCOc1ccc(/C=C2/SC(=S)N(CCC(=O)Nc3ccc(C(=O)O)cc3)C2=O)cc1 | 77* | 4 | 2 | 6 | 11 | -14 | 77*
N/C(=N\OC(=O)c1ccc(Cl)cc1Cl)c1cccnc1 | -129 | -119 | -169 | -79 | -70 | -101 | ·
COCCNC(=O)c1c(N)n(-c2cccc(C)c2)c2nc3ccccc3nc12 | 35* | -1 | 26 | 7 | 29 | 13 | 19
O=C(c1cc(-c2ccc(Cl)cc2Cl)on1)N1CCOCC1 | -293 | -123 | -25 | -126 | 80* | -91 | -186
COc1cc(/C=N/Nc2nc(N3CCCCC3)nc(N3CCCCC3)n2)ccc1OC(=O)c1ccco1 | 1 | -22 | 1 | · | 3 | -23 | ·
SMILES | 697 NFkB inh | Jurkat NFkB inh | Mdm2-MdmX inh | Gli-Sufu block | aSyn UTR inh | KLF5 inh | 697 NFkB conf
CNc1nc(SC)nc2ccccc12 | 11 | 8 | 5 | -6 | -6 | 13 | ·
CCN(C(=O)COC(=O)CCCOc1ccc(Cl)cc1C)c1c(N)n(Cc2ccccc2)c(=O)[nH]c1=O | · | · | · | -5 | · | · | ·
Cc1nc(Nc2c(Cl)cccc2Cl)sc1C(=O)Nc1ccccc1 | 37* | 6 | 24 | 0 | -15 | -11 | 36*
CC/C(=N/Nc1ccc(Cl)cc1)c1cnnc(SC)n1 | 36* | -4 | -16 | 8 | -15 | -3 | 17
CC(=O)c1ccc(-c2ccccc2[C@H]2[C@H]3C=CC[C@@H](C)[C@@H]3C(=O)N2Cc2ccccc2)cc1 | -33 | 11 | 36 | · | 45 | · | ·
O=C(OCn1cncn1)c1ccc(Cl)cc1Cl | 14 | 9 | -4 | -6 | 5 | -2 | ·
CCOc1ccc(Nc2ccnc3cc(Cl)ccc23)cc1 | 30 | 3 | 23 | 16 | -1 | -24 | ·
NC(=O)N/N=C/C=C/c1ccc(F)cc1 | 16 | 17 | 12 | 2 | 2 | -18 | ·
COc1cc(-c2cc(=O)c3c(O)c(OC)c(OC)c(OC)c3o2)cc(OC)c1OC | 39* | 0 | 35 | 18 | 35 | · | 38*
CCOc1ccc(CCNC(=O)c2ccccc2OCc2c(C)noc2C)cc1OCC | -11 | 0 | 12 | 1 | 0 | · | ·
CC1CN(C(=O)COc2coc(CN3CCc4ccccc4C3)cc2=O)CC(C)O1 (stereo not given) | 7 | 9 | 15 | -4 | -1 | · | ·
CCOC(=O)C1=C(C)N=c2s/c(=C/c3ccccc3)c(=O)n2C1c1ccc(OC)c(OC)c1 (stereo not given) | 2 | 7 | 47 | 0 | -27 | -22 | ·
COc1ccc(OC)c(N(CC(=O)NCC2CCCO2)S(=O)(=O)c2ccccc2)c1 (stereo not given) | -7 | -7 | 8 | -12 | -10 | -16 | ·
O=C(O)COc1ccccc1/C=N/NC(=O)CSc1nc2ccccc2n1Cc1ccc(Cl)cc1 | 13 | 1 | 17 | -20 | 6 | 32 | ·
COc1cc(/C=N/NC(=O)C2CC(=O)N(c3ccc(C)cc3)C2)cc(OC)c1OC (stereo not given) | 35 | 12 | -3 | -5 | 29 | -19 | 21
CCOC(=O)Cc1csc(NC(=O)Nc2cccc(OC)c2)n1 | -22 | -12 | -10 | -6 | -43 | -21 | ·
NS(=O)(=O)c1ccc(N/N=C/c2cn(-c3ccccc3)nc2-c2cccs2)cc1 | -43 | -10 | 7 | -2 | -92 | -67 | ·
O=C1/C(=C/Nc2ccc3c(c2)OCO3)CCc2ccccc21 | -469 | -58 | 10 | -77 | 96* | -90 | -251
CSC1CCCCC1(O)CSc1nc2c(cc1C#N)CCCC2 (stereo not given) | 40* | -12 | 4 | 2 | ? | -11 | 48*
Cc1ccc(N2C(=N)/C(=C3/Nc4ccccc4S3)C(c3ccccc3)C2=O)cc1 (stereo not given) | · | · | · | -1 | · | -25 | ·
